A selection: hits, their analogues and other compounds. The true share with any hit is near 19%.
HepG2 viability: HepG2 cytotoxicity, counter-screen for TGF-b inhibitors. HepG2 CAGA-GFP viability, ATP luminescence, 18 h. Potency, µM (highest dose often 46.1 µM), without a hit: at the highest dose activity change, negative = cytotoxicity, most hits filed as cytotoxic. 0.76% of 410,000 active. AID 588856; also: potency is read from the fitted curve at half-maximal effect
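HepG2 CAGA-GFP cells (1000/well, DMEM with 1% FBS) received compound, then TGF-beta at 500 pg/mL final, and were incubated 18 hours at 37 degrees C. Viability was read by CellTiter-Glo luminescence. Media-only wells were set as complete cell-killing and DMSO as no toxicity.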
IL1B secr inh: inhibitors of inflammasome signaling (IL-1 beta secretion). activity change, % at 57.5 µM. AID 743279. 4.7% of 360,000 active. THP-1 LPS/ATP IL-1B secretion, AlphaLISA, 16 h; stronger effect = lower value; in the data active = activity change below about -50%; inconclusive = mostly about -30% to -49%; also: % is scaled to controls: 0 for no effect and ±100 for the full control effect
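Secreted IL-1B measured by AlphaLISA bead assay after 16 h compound exposure of THP-1 cells; compounds (final up to 57.5 uM) added 1 h before LPS (250 ng/mL) and ATP (1.25 mM) stimulation; lower signal means less secretion.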
TDP1 cell CPT: growth inhibition of DT40 Tdp1-/-;hTDP1 cells with camptothecin (screen for TDP1 inhibitors); chicken DT40 Tdp1-/-;hTDP1 cells + 20 nM CPT, ATP luminescence, 48 h; Potency, µM (highest dose often 46.2 µM), without a hit: at the highest dose activity change, negative = growth inhibition, usual class: inhibitors; 12% of 420,000 active; also: potency is read from the fitted curve at half-maximal effect; % is scaled to controls: 0 for no effect and ±100 for the full control effect; nearly all actives have a fitted effect of over 55% in size
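Chicken DT40 Tdp1-/- cells complemented with human TDP1, 400 cells/well, exposed to compounds plus 20 nM camptothecin for at least 48 h at 37 C; viability read as ATP content by CellTiter-Glo luminescence.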
TDP1 cell noCPT: qHTS for Inhibitors of human tyrosyl-DNA phosphodiesterase 1 (TDP1): qHTS in cells in absence of CPT; DT40 Tdp1-/- hTDP1 cells, no CPT, ATP luminescence, 48 h; Potency, µM (highest dose often 46.2 µM), for inactives: at the highest dose activity change, negative = growth inhibition, actives largely listed as inhibitors; 15% of 420,000 active; AID 686978, 2013; also: potency is read from the fitted curve at half-maximal effect; % is scaled to controls: 0 for no effect and ±100 for the full control effect; nearly all actives have a fitted effect of over 55% in size
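Growth kinetics read by CellTiter-Glo luminescence after ≥48 hr at 37 °C. Cells: DT40 Tdp1-/- stably carrying human TDP1, 400 per well, compound exposure in the absence of CPT (DMSO vehicle).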
TGFb SMAD3 inh: blocks TGF-b signaling | AID 588855 | Potency, µM (top dose mostly 46.1 µM), without a hit: at the highest dose activity, negative = inhibition, hits mostly inhibitors | HepG2 CAGA-GFP TGF-b/SMAD3 reporter, GFP fluorescence, 18 h; TGF-beta stimulated, 500 pg/mL final | 1.2% of 410,000 active; also: potency is read from the fitted curve at half-maximal effect; % is scaled to controls: 0 for no effect and ±100 for the full control effect; nearly all actives have a fitted effect of over 65% in size
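TGF-beta reporter screen: HEPG2 CAGA-GFP, 1% FBS, 500 pg/mL TGF-beta final, 18 h; per-cell GFP summed per well; curves fitted and categorized by class.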
TDP1 block: inhibitors of human tyrosyl-DNA phosphodiesterase TDP1; AID 485290; recombinant TDP1, AlphaScreen DNA substrate cleavage; Potency, µM (doses to about 130 µM), for the others: at the highest dose activity change, negative = inhibition, hits mostly inhibitors; 0.28% of 350,000 active; Q9NUW8; also: potency is read from the fitted curve at half-maximal effect; % is scaled to controls: 0 for no effect and ±100 for the full control effect; nearly all actives have a fitted effect of over 40% in size
Target sequence (Q9NUW8 whole entry, looked up): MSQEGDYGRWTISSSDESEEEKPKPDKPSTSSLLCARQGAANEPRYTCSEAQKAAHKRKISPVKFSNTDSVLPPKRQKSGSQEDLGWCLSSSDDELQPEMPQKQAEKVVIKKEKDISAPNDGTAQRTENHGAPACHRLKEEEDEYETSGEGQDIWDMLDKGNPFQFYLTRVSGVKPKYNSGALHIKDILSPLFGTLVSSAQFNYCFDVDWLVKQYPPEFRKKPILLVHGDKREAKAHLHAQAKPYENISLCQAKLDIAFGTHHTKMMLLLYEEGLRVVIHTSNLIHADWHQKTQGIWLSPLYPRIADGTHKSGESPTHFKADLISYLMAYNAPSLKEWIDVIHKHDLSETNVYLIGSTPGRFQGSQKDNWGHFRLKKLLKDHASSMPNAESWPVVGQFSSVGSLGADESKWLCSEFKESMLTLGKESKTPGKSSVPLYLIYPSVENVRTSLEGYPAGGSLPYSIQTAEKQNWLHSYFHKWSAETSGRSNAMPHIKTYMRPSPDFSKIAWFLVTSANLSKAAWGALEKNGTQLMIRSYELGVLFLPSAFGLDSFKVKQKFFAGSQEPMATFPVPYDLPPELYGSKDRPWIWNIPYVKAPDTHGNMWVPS
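Recombinant human Tdp1 (E. coli-expressed, 1 nM final) preincubated with compounds 15 min at room temperature, then 5'-biotin/3'-phosphotyrosine-FITC DNA substrate (15 nM final) added for 5 min. AlphaScreen beads (10 ug/ml final) added 10 min; cleavage lowers signal.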
Numbers without * were called inactive; [ ] = remark or other dose. Unless noted, calls follow the shape of the dose curve; as a rule, active = well fitted curve in the direction sought with a large enough effect; inconclusive = small, poorly fitted or top-dose-only effect, or another doubt; inactive = no such curve, though single readings can be large; an effect the other way counts as inactive or inconclusive.

Results for CC(=O)c1ccc(N2CCN(C(=O)c3ccc4[nH]c(C)c(C)c4c3)CC2)cc1 ?
HepG2 viability: -24%; IL1B secr inh: -12; TDP1 cell CPT: 21µM*; TDP1 cell noCPT: 16µM*; TGFb SMAD3 inh: inconclusive; TDP1 block: 6%

How did COC(=O)c1ccc(Cn2nnc3c(=O)[nH]c(C4CCCN(S(=O)(=O)c5ccc(C)cc5)C4)nc32)cc1 (configuration not stated) do in these assays?
HepG2 viability: -3%; IL1B secr inh: -1; TDP1 cell CPT: -20%; TDP1 cell noCPT: inconclusive; TGFb SMAD3 inh: -3%; TDP1 block: -11%

How did CN(C)c1ccc(CN(C(=O)/C=C/c2ccccc2Cl)C2CCS(=O)(=O)C2)cc1 (configuration not stated) do in these assays?
HepG2 viability: -14%; IL1B secr inh: -9; TDP1 cell CPT: inconclusive; TDP1 cell noCPT: 21µM*; TGFb SMAD3 inh: inconclusive

What do the screens show for `CCn1c(SCc2ccc(C(=O)Nc3cc(C)cc(C)c3)cc2)nnc1-c1ccncc1`?
HepG2 viability: -2%; IL1B secr inh: -65*; TDP1 cell CPT: inconclusive; TDP1 cell noCPT: inconclusive; TGFb SMAD3 inh: -20%; TDP1 block: 0%

How did O=C(NCC1(N2CCCCC2)CCCCC1)c1ccc(-n2cc(NC(=O)c3cccnc3)cn2)cc1 do in these assays?
TDP1 cell CPT: -5%; TDP1 cell noCPT: inconclusive

Results for Cc1ccc(C2c3[nH]c4ccccc4c3CCN2C(=O)c2ccc(N(C)C)cc2)cc1 (configuration not stated) ?
HepG2 viability: -13%; TDP1 cell CPT: 21µM*; TDP1 cell noCPT: 21µM*; TGFb SMAD3 inh: inconclusive; TDP1 block: 14%

What do the screens show for `Cc1cccc(N(C(=O)c2snc(C(N)=O)c2N)C(C(=O)NCc2ccccc2)c2ccncc2)c1` (configuration not stated)?
HepG2 viability: -68%; IL1B secr inh: -7; TDP1 cell CPT: 0%; TDP1 cell noCPT: inconclusive; TGFb SMAD3 inh: inconclusive; TDP1 block: 1%

Results for Cc1cccc(OCCCC(=O)NC(C)C)c1 ?
HepG2 viability: -100%; IL1B secr inh: -1; TDP1 cell CPT: -6%; TDP1 cell noCPT: 23µM*; TGFb SMAD3 inh: inconclusive; TDP1 block: -3%

Results for CC(=O)N1c2ccc(S(=O)(=O)NCc3ccc(Cl)cc3)cc2CC1C (configuration not stated) ?
HepG2 viability: -11%; TDP1 cell CPT: inconclusive; TDP1 cell noCPT: 23µM*; TGFb SMAD3 inh: inconclusive; TDP1 block: 0%

What do the screens show for `Cc1cccc(NC(=O)c2cc([N+](=O)[O-])ccc2N2CCOCC2)c1C`?
HepG2 viability: 7%; IL1B secr inh: 14; TDP1 cell CPT: -5%; TDP1 cell noCPT: -16%; TGFb SMAD3 inh: -1%

How did Cc1ccc(NC(=O)Cn2nnc(C(=O)NCc3ccc4c(c3)OCO4)c2N)cc1Cl do in these assays?
HepG2 viability: -6%; TDP1 cell CPT: -11%; TDP1 cell noCPT: 5%; TGFb SMAD3 inh: 2%; TDP1 block: 1%

How did Cc1ccccc1NCc1nc2ccccc2n1CCOc1ccccc1 do in these assays?
HepG2 viability: -40%; TDP1 cell CPT: inconclusive; TDP1 cell noCPT: inconclusive; TGFb SMAD3 inh: 14µM*; TDP1 block: 12%

What do the screens show for `COc1ccc(CC(=O)Nc2ccc(S(=O)(=O)N3CCOCC3)cc2)cc1`?
HepG2 viability: 8%; IL1B secr inh: -1; TDP1 cell CPT: -18%; TDP1 cell noCPT: -24%; TGFb SMAD3 inh: 0%; TDP1 block: 1%

What do the screens show for `CCC1=Nc2cc(C(=O)NCc3ccc(C)cc3)ccc2Sc2ccc(C)cc21`?
HepG2 viability: -16%; TDP1 cell CPT: 7.3µM*; TDP1 cell noCPT: 8.2µM*; TGFb SMAD3 inh: -21%; TDP1 block: 3%

How did COc1cccc(NC(=O)CN2C(=O)NC3(CCCc4ccccc43)C2=O)c1 (configuration not stated) do in these assays?
HepG2 viability: -16%; IL1B secr inh: -10; TDP1 cell CPT: -29%; TDP1 cell noCPT: 15%; TGFb SMAD3 inh: -20%; TDP1 block: 1%

Results for COc1ccc(NC(=O)C(c2ccccc2)N2CCN(c3ccccn3)CC2)cc1Cl (configuration not stated) ?
HepG2 viability: 2%; IL1B secr inh: -17; TDP1 cell CPT: 23µM*; TDP1 cell noCPT: inconclusive; TGFb SMAD3 inh: -11%; TDP1 block: 4%

What do the screens show for `CCCc1nc2ccc(C)cn2c1Cc1ccc(OC)cc1C`?
HepG2 viability: -30%; IL1B secr inh: 5; TDP1 cell CPT: 13µM*; TDP1 cell noCPT: 23µM*; TGFb SMAD3 inh: -2%

What do the screens show for `CC(=O)Nc1ccc(S(=O)(=O)NNC(=O)c2cccc3ccccc23)cc1`?
HepG2 viability: -3%; IL1B secr inh: -7; TDP1 cell CPT: -22%; TDP1 cell noCPT: inconclusive; TGFb SMAD3 inh: 26%; TDP1 block: 3%

What do the screens show for `O=C(CSc1nnc(C2CCCCC2)n1-c1ccccc1)NCc1ccco1`?
HepG2 viability: 1%; IL1B secr inh: -16; TDP1 cell CPT: inconclusive; TDP1 cell noCPT: 8.2µM*; TGFb SMAD3 inh: -7%; TDP1 block: 7%

Results for Cn1c(CC(=O)NC(C)(C)CO)c(Sc2ccccc2)c2ccccc21 ?
HepG2 viability: -1%; IL1B secr inh: 0; TDP1 cell CPT: 15µM*; TDP1 cell noCPT: 16µM*; TGFb SMAD3 inh: 0%; TDP1 block: 5%

Results for Cc1cccc(NS(=O)(=O)c2ccc3c(c2)[C@H]2C=CC[C@H]2[C@@H](c2ccc(F)cc2)N3)c1 ?
HepG2 viability: -6%; TDP1 cell CPT: 10µM*; TDP1 cell noCPT: 10µM*; TGFb SMAD3 inh: inconclusive

Results for COc1cccc(NC(=O)C2CCCN2S(=O)(=O)c2ccc3nc(-c4ccccc4)[nH]c3c2)c1 (configuration not stated) ?
HepG2 viability: -20%; TGFb SMAD3 inh: inconclusive; TDP1 block: 1%

What do the screens show for `Cc1ccc2nc3c(cc(C(=O)NCCc4ccccc4)c(=N)n3CCN3CCOCC3)c(=O)n2c1`?
HepG2 viability: -30%; IL1B secr inh: 2; TDP1 cell CPT: inconclusive; TDP1 cell noCPT: 26µM*; TGFb SMAD3 inh: -7%; TDP1 block: 3%[0.0935 µM]

From PubChem BioAssay
